Test [1] is described as follows: antimalarial activity against Dd2 strain (AID 2302;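 active = growth inhibition above 50% at the single 2 µM test dose, taken to imply half-maximal potency below 2 µM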;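 also: 0% = DMSO untreated growth and 100% = chloroquine plus artemisinin killed control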). Particulars: P. falciparum Dd2 in RBCs, LDH growth readout, 72 h; at 2 µM; stronger effect = higher value.
Test [2] can be described thus: HepG2 cytotoxicity, primary screen, cytotoxicity control for P. falciparum antimalarial project, cell-based, ATP luminescence (AID 2303;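 active = inhibition above 50%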;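 also: 0% = DMSO wells and 100% = digitonin-killed cells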). The settings on record: HepG2 viability, 24-48 h, at 10 µM, stronger effect = higher value.
Test [3] has as its target L-lactate dehydrogenase (Plasmodium falciparum (isolate CDC / Honduras)) (UniProt Q27743). The experiment in a line: PfLDH activity inhibition – cell lysate, 3D7 strain, counter-screen for P. falciparum growth inhibition project (AID 2304).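 Also: 0% = vehicle and 100% = reference inhibitor.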 Particulars: P. falciparum 3D7 crude extract, LDH APAD/NBT absorbance; at 2 µM; stronger effect = higher value. On the technique in general: The purpose of a counterscreen is to sort out artefacts and off-target activity.

A short description of test [4]: inhibition of 3D7 malaria parasite growth – strain 3D7 (AID 2306).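 Also: 0% = DMSO wells and 100% = chloroquine plus artemisinin control wells.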 Particulars: P. falciparum 3D7 erythrocytic growth, LDH absorbance, 72 h; at 2 µM; stronger effect = higher value.
For test [5], the target named is Calcium-dependent protein kinase 1 (Plasmodium falciparum (isolate 3D7)) (UniProt P62344). The experiment in a line: PfCDPK1 kinase inhibitors, biochemical, TCAMS library (AID 1159585; cut-off not given, nearly all actives have IC50 up to about 0.98 µM;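 also: inhibitors leave more ATP so luminescence rises with inhibition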). The settings on record: recombinant PfCDPK1, Kinase-Glo ATP depletion luminescence.
Chain of Calcium-dependent protein kinase 1 (Plasmodium falciparum (isolate 3D7)) (P62344 whole entry, looked up): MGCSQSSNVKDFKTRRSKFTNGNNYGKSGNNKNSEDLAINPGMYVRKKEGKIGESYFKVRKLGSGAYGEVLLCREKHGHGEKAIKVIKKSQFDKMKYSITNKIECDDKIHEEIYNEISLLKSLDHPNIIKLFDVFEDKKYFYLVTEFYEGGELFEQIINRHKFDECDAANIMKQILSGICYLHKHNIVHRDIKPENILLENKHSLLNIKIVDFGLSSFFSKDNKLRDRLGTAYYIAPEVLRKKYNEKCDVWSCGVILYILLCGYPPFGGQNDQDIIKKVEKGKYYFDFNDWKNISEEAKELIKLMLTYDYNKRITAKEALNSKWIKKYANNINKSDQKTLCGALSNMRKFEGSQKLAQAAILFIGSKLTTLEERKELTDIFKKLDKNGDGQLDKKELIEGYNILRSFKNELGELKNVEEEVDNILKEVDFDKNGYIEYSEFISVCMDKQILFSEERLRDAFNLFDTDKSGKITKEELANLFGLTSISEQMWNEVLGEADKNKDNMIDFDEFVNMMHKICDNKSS
Test [6] concerns the target Plasmodium falciparum protein kinase 6 (PK6, PF3D7_1337100) (UniProt Q8IDW1). As to the kind of experiment: PfPK6 kinase inhibitors, biochemical, TCAMS library (AID 1159586). Particulars: recombinant PfPK6, Kinase-Glo ATP depletion luminescence. On the technique in general: In Kinase-Glo more light means more ATP remaining.
For test [7], the target named is Protein kinase 7 (PK7), Plasmodium falciparum 3D7 (PF3D7_0213400) (UniProt Q7YTF7). As to the kind of experiment: inhibition of Plasmodium PK7 catalytic activity – biochemical, TCAMS antimalarial set, Kinase-Glo luminescence (AID 1159587). Particulars: recombinant PfPK7, Kinase-Glo ATP depletion luminescence.
Chain of Protein kinase 7 (PK7), Plasmodium falciparum 3D7 (PF3D7_0213400) (Q7YTF7 1-343): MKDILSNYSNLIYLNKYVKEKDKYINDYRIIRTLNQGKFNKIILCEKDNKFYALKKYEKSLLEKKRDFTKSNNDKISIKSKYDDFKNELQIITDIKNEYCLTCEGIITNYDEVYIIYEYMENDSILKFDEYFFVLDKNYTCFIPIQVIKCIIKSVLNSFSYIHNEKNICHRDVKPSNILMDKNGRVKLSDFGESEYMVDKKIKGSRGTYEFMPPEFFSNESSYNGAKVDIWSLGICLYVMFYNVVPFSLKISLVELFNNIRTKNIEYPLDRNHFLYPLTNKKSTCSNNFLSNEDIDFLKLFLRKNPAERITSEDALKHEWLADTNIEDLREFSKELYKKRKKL
Test [8] deals with Calcium-dependent protein kinase 4 (Plasmodium falciparum (isolate 3D7)) (UniProt Q8IBS5). The experiment in a line: PfCDPK4 kinase inhibitors, biochemical, TCAMS library (AID 1159588; cut-off not given, nearly all actives have IC50 up to about 0.91 µM). Particulars: recombinant PfCDPK4, Kinase-Glo ATP depletion luminescence.
Chain of Calcium-dependent protein kinase 4 (Plasmodium falciparum (isolate 3D7)) (Q8IBS5 whole entry, looked up): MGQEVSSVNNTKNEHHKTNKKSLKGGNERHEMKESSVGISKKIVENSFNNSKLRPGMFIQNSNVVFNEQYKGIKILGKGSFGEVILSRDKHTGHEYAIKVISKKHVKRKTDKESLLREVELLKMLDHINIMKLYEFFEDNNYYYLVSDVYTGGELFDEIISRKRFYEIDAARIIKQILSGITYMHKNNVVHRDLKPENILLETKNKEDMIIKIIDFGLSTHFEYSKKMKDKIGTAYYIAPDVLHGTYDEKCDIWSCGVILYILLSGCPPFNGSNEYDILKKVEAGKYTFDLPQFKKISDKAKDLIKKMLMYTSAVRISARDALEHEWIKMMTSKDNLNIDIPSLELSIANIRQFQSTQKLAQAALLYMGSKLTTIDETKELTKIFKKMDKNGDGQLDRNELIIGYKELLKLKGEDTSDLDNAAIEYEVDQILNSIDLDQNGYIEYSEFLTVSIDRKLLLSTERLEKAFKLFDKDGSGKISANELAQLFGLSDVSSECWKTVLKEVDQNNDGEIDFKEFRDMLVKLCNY

The record followed here is PubChem BioAssay.

Molecules are shown by their SMILES. A number with no mark means an inactive call. For some of these results: Potency and affinity values are given separately. The source made the active and inactive calls. Unless noted, no rule for the calls is given here.

Chain of Plasmodium falciparum protein kinase 6 (PK6, PF3D7_1337100) (Q8IDW1 1-305): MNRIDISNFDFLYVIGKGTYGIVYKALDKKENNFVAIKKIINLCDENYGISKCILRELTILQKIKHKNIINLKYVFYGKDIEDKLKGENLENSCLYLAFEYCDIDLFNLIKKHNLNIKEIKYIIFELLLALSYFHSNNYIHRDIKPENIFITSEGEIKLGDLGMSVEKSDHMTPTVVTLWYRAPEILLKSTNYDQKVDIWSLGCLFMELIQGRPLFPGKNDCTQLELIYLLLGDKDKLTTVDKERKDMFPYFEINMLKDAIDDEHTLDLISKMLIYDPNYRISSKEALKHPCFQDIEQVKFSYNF
Chain of L-lactate dehydrogenase (Plasmodium falciparum (isolate CDC / Honduras)) (Q27743 whole entry, looked up): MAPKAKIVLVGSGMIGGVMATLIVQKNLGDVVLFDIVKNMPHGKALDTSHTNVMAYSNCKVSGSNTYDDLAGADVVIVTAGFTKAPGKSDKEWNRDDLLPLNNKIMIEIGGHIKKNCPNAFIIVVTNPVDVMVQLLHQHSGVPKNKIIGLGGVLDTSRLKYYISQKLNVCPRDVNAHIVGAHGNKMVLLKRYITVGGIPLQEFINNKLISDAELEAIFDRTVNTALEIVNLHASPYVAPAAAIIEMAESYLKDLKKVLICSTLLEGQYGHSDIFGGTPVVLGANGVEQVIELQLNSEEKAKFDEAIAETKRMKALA

A word on the inhibition: it is the drop in the measured response relative to a control, in per cent. Consider `CO/C(=C\C=C\c1cc2cc(Cl)c(Cl)cc2[nH]1)C(=O)NC1C[C@H]2CC[C@@H](C1)N2C` (stereo not given in full), for which the values for the growth inhibition in test [1] and in test [4] were 23% and 88% (active), respectively. Further, the inhibition in test [2] was 46%; in test [3], -4%. Moreover, the result in test [5], in test [6], in test [7] and in test [8] was inactive.

Turning to `Cc1[nH]c(C)c(-c2ccc(Oc3cccc(Cl)c3)cc2)c(=O)c1Cl`, the growth inhibition was 97% (active) in test [1] and 99% (active) in test [4]. Besides, the values for the inhibition in test [2] and in test [3] were 40% and -3%, respectively. Further, the outcome in test [5], in test [6], in test [7] and in test [8] was inactive.

In the case of `Nc1cccc(CNCc2ccc(-c3ccc(-c4nc5ccc(F)cc5[nH]4)s3)cc2)c1`, the growth inhibition in test [1] is 93% (active); in test [4] it was 102% (active). Further, the inhibition was 12% in test [2] and 1% in test [3]. Also, the result in test [5], in test [6], in test [7] and in test [8] was inactive.

In the case of `CCCCC1(c2ccc(F)cc2)NC(=O)N(CC(=O)c2cc(C)n(Cc3ccco3)c2C)C1=O` (stereo not given), the growth inhibition in test [1] was 28%; in test [4] it was 82% (active). Further, the inhibition in test [2] is 6%; in test [3], -3%. Also, the result in test [5], in test [6], in test [7] and in test [8] was inactive.

Take `CC(C)(C)c1nn(-c2ccccc2)c2[nH]c(=O)c(CNC3CCCCC3)cc12`: the growth inhibition in test [1] was 76% (active); in test [4], 83% (active). For the same compound, the inhibition is 6% in test [2] and 3% in test [3]. The result in test [5], in test [6], in test [7] and in test [8] was inactive.

As to `C[C@@H](CC1CCCCC1)OC(=O)N[C@H]1CCN(C#N)C1`, the growth inhibition in test [1] was 83% (active); in test [4], 95% (active). In addition, the inhibition was 7% in test [2] and 1% in test [3]. Besides, the result in test [5], in test [6], in test [7] and in test [8] was inactive.

Take `CS(=O)(=O)c1ccccc1CNC(=O)c1ccc(-c2cccc(-c3nc4ccc(C(F)(F)F)cc4[nH]3)c2)cc1`: the growth inhibition in test [1] was 4%; in test [4], 91% (active). Moreover, the inhibition in test [2] was 36%; in test [3], 4%. The result in test [5], in test [6], in test [7] and in test [8] was inactive.

For `Nc1c(Cl)cc(C(O)CNCCCCCOCCc2ccc3occc3c2)cc1Cl` (stereo not given), the growth inhibition in test [1] was 74% (active); in test [4] it was 99% (active). Also, the inhibition was -2% in test [2] and -1% in test [3]. Further, the outcome in test [5], in test [6], in test [7] and in test [8] was inactive.

Take `CCCCN(CCCC)C(=NCCCCCCN=C(/N=C(/N)Nc1ccc(Cl)cc1)N(CCCC)CCCC)/N=C(/N)Nc1ccc(Cl)cc1`: the values for the growth inhibition in test [1] and in test [4] were 72% (active) and 81% (active), respectively. In addition, the values for the inhibition in test [2] and in test [3] were -1% and -5%, respectively. For the same compound, the result in test [5], in test [6], in test [7] and in test [8] was inactive.

With `CC(CN1CCN(C)CC1)C(=O)Nc1ccc(-c2cccc(-c3nc4ccc(F)cc4[nH]3)c2)cc1` (stereo not given), the growth inhibition in test [1] was 99% (active); in test [4] it was 100% (active). Besides, the inhibition in test [2] was 8%; in test [3] it was 0%. Besides, the result in test [5], in test [6], in test [7] and in test [8] was inactive.

Turning to `CC(C)COc1ccc(Cl)cc1Cc1ccc(-c2nc3cc(F)c(F)cc3[nH]2)o1`, the growth inhibition in test [1] is 96% (active); in test [4] it was 95% (active). Also, the inhibition in test [2] is 27%; in test [3] it was 4%. The result in test [5], in test [6], in test [7] and in test [8] was inactive.

`Cc1ccc(Cc2cnc(NCCSCc3ccc(CN(C)C)s3)[nH]c2=O)cn1`: the growth inhibition in test [1] is -5%; in test [4], 95% (active). Also, the inhibition in test [2] was 3%; in test [3], 0%. For the same compound, the outcome in test [5], in test [6], in test [7] and in test [8] was inactive.

With `CC1(C)N=C(N)N=C(N)N1OCc1ccc2c(c1)OCO2`, the growth inhibition in test [1] was 86% (active); in test [4], 93% (active). Also, the values for the inhibition in test [2] and in test [3] were 66% (active) and -3%, respectively. Moreover, the outcome in test [5], in test [6], in test [7] and in test [8] was inactive.

With `COc1cc2nc(SCC(C)C)n(CCCn3ccnc3)c(=N)c2cc1OC`, the growth inhibition was 78% (active) in test [1] and 99% (active) in test [4]. The inhibition in test [2] is 15%; in test [3], -2%. Moreover, the outcome in test [5], in test [6], in test [7] and in test [8] was inactive.

Turning to `CC(C)CCN(Cc1cncn1Cc1cccc(Cl)c1)C(=O)c1cncc(-c2ccccc2)c1`, the growth inhibition in test [1] is -1%; in test [4], 99% (active). Further, the results for the inhibition in test [2] and in test [3] were 9% and -2%, respectively. For the same compound, the outcome in test [5], in test [6], in test [7] and in test [8] was inactive.

Take `Clc1ccc(C2CCN(CCCOc3ccc4c(c3)CCNCC4)CC2)cc1`: the growth inhibition in test [1] is 28%; in test [4] it was 98% (active). The values for the inhibition in test [2] and in test [3] were 93% (active) and -8%, respectively. Moreover, the outcome in test [5], in test [6], in test [7] and in test [8] was inactive.

On to `O=C(NCCCCCN1CCCN(C(=O)Nc2ccc(Cl)c(C(F)(F)F)c2)CC1)[C@@H]1C[C@H]1c1ccc(Cl)c(Cl)c1`, for which the growth inhibition is 1% in test [1] and 100% (active) in test [4]. The inhibition is 41% in test [2] and 3% in test [3]. The result in test [5], in test [6], in test [7] and in test [8] was inactive.

With `C[C@H](N[C@H]1CCCc2c1[nH]c1ccc(Br)cc21)c1ccccc1`, the growth inhibition in test [1] is 95% (active); in test [4], 96% (active). Also, the inhibition in test [2] is 58% (active); in test [3], 4%. Moreover, the result in test [5], in test [6], in test [7] and in test [8] was inactive.

With `O=C(/C=C/c1ccc(Cl)c(Cl)c1)N1CCC(CCN2CCC(c3nc4ccc(O)cc4[nH]3)CC2)CC1`, the growth inhibition was 60% (active) in test [1] and 100% (active) in test [4]. The figures for the inhibition in test [2] and in test [3] were 42% and 4%, respectively. In addition, the result in test [5], in test [6], in test [7] and in test [8] was inactive.

Take `Cc1nnc2c(NC(=O)NC3CCCC3)cc3cc(-c4ccc(CN5CCN(C)CC5)cc4)ccc3n12`: the results for the growth inhibition in test [1] and in test [4] were 91% (active) and 99% (active), respectively. Besides, the inhibition was 100% (active) in test [2] and -1% in test [3]. Moreover, the outcome in test [5], in test [6], in test [7] and in test [8] was inactive.
